Inconclusive results are not listed. Calls of active or inactive are those of the source. Unless noted, calls come from the whole dose curve; as a rule, active = well fitted curve in the direction sought with a large enough effect in the repeat runs; inconclusive = weak or mixed curves; inactive = no such curve, though single readings can be large; an effect the other way counts as inactive or inconclusive.
How the values were obtained:
[1] = qHTS assay to identify small molecule antagonists of the retinoid acid receptor (RAR) signaling pathway - cell viability counter screen (AID 1159551); note: nearly all actives have a fitted effect of over 35% in size
Procedure, shortened: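 ATP-based viability, C3RL4 cells, 6 h at 37 C with 1 uM final retinol co-added after compound; luminescence read 30 min post CellTiter-Glo, RT.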

[2] = qHTS assay to identify small molecule antagonists of the retinoic acid receptor (RAR) signaling pathway (AID 1159552; note: nearly all actives have a fitted effect of over 50% in size)
Procedure, shortened: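 C3RL4 RARE-luc cells, overnight plating; retinol 1 uM final added right after compound; 6 hr 37 C; luciferase read at 30 min RT.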

[3] = qHTS assay to identify small molecule agonists of the retinoic acid receptor (RAR) signaling pathway (AID 1159553); note: potency is the fitted concentration of half-maximal effect
Procedure, shortened: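 Quantitative high-throughput format: the Tox21 10K library was tested on C3RL4 RARE-luciferase cells for 6 hr at 37 C and 5% CO2, with luminescence measured after a 30 min room-temperature reagent step.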

[4] = qHTS assay to identify small molecule agonists of the estrogen related receptor (ERR) signaling pathway (AID 1224820)
Procedure, shortened: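 Following a 6 h settling period, 2,000 ERR cells per well receive DMSO-dissolved compounds by pin tool and incubate 18 h at 37 C; agonist activity is scored from One-Glo luminescence read 30 min post-addition.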

[5] = test system: estrogen-related receptor alpha (ERRalpha) with PGC-1alpha coactivator, human; test: qHTS assay to identify small molecule antagonists of the estrogen related receptor signaling pathway with the pleiotropic PPARgamma coactivator (PGC) (AID 1224821; calls by dose curve;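 note: series mostly up to about 46 µM; lower luminescence signal means antagonism of PGC/ERR signalling; nearly all actives have a fitted effect of over 50% in size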)
Procedure, shortened: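 Screening used NTP's PGC/ERR cells, dosed via pin tool with compound in DMSO alongside positive and negative controls. After 18 h at 37 C, One-Glo reagent sat 30 min at room temperature before luminescence detection.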

[6] = qHTS assay to identify small molecule antagonists of the estrogen related receptor signaling pathway with the pleiotropic PPARgamma coactivator (PGC) cell viability counter screen (AID 1224822; note: series mostly up to about 46 µM)
Procedure, shortened: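 Cytotoxicity in the PGC/ERR cell line is assessed with CellTiter-Fluor, read as fluorescence intensity 30 min after reagent addition, following 17.5 h compound treatment at 37 C.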

[7] = qHTS assay to identify small molecule agonists of the estrogen related receptor signaling pathway with the pleiotropic PPARgamma coactivator (PGC) (AID 1224823)
Procedure, shortened: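 In this quantitative high-throughput screen, an 18 h, 37 C treatment of PGC/ERR cells with compounds in DMSO preceded a One-Glo luminescence read taken after 30 min at room temperature.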

[8] = qHTS assay to identify small molecule antagonists of the estrogen related receptor (ERR) signaling pathway from Tox21 library - cell viability counter screen (AID 1224834); note: nearly all actives have a fitted effect of over 30% in size; note: potency is the fitted concentration of half-maximal effect
Procedure, shortened: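 Compounds in DMSO were pinned onto ERR cells that had been incubated for 6 h, and the plates were held at 37 C for 17.5 h. CellTiter-Fluor reagent was then added and fluorescence was measured after 30 min.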

[9] = qHTS assay to identify small molecule antagonists of the estrogen related receptor (ERR) signaling pathway - cell viability counter screen (AID 1224818);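 note: series mostly up to about 46 µM; viability measured after 17.5 h of compound exposure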
Procedure, shortened: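 Quantitative high-throughput viability counter screen in ERR cells. Compounds (DMSO) incubated 17.5 h at 37 C; read-out was CellTiter-Fluor fluorescence.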

[10] = qHTS assay to identify small molecule antagonists of the estrogen related receptor (ERR) signaling pathway (AID 1224819;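 note: luminescence from an ERR-driven luciferase reporter measured with One-Glo reagent; series mostly up to about 46 µM; nearly all actives have a fitted effect of over 50% in size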)
Procedure, shortened: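 ERR reporter cell line (NTP) plated at 2,000 cells/well, settled 6 h at 37C/5% CO2, then exposed to LOPAC compounds for 18 h at 37C. One-Glo luciferase luminescence read after 30 min at room temperature.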
% is set by controls: 0 for no effect and ±100 for the full control effect.

CCCCCCCCCCCCCCCCCCOS(=O)(=O)O
inactive: Potency [1] | Potency [2] | Potency [3]

CCCCC/C=C\C/C=C\CCCCCCCC(=O)NC(C)c1ccccc1 (configuration not stated)
inactive: Potency [1] | Potency [2] | Potency [3]

OCc1cc(C(O)CNCCCCCCOCCCCc2ccccc2)ccc1O (configuration not stated)
active: Potency [8] 10.6 µM
inactive: Potency [1] | Potency [2] | Potency [3] | outcome [4] | Potency [5] | outcome [6] | outcome [7]

NC(N)=NCCC[C@H](N)C(=O)O
inactive: activity change, negative = cytotoxicity [1] -0.0145% [at 8.39 µM] | activity, negative = inhibition [2] 5.45% [at 8.39 µM] | activation [3] 0.0873% [at 8.36 µM] | outcome [9] | Potency [10] | outcome [4] | Potency [5] | outcome [6] | outcome [7] | viability change, negative = cytotoxic [8] 3.84% [at 8.39 µM]

CCCCCCCCCCCCCCCCOS(=O)(=O)O
inactive: Potency [1]

CCCCc1nc2cccnc2n1Cc1ccc(-c2ccccc2-c2nnn[nH]2)cc1
inactive: Potency [1]

C[C@H](CCC(=O)O)[C@H]1CC[C@H]2[C@@H]3CC[C@@H]4C[C@H](O)CC[C@]4(C)[C@H]3C[C@H](O)[C@]12C
inactive: Potency [1] | Potency [2] | Potency [3]

COCC(C)OC(C)=O (configuration not stated)
inactive: Potency [1] | Potency [2] | Potency [3] | Potency [8]

COc1ccc(C)cc1[N+](=O)[O-]
inactive: Potency [1] | Potency [2] | Potency [3] | Potency [8]

C=CCOc1ccccc1OCC(O)CNC(C)C (configuration not stated)
inactive: Potency [1] | Potency [2] | Potency [3] | Potency [8]

CCCCCCCCCCCCCCOS(=O)(=O)O
inactive: Potency [1]

Cc1oc(-c2ccccc2)nc1CCOc1cccc2c1ccn2CCC(=O)O
inactive: Potency [1] | Potency [2] | Potency [3]
active: Potency [8] 30.6 µM

COc1ccc(C(=O)Nc2nc3ccccc3c(NCc3ccccc3)c2C#N)cc1
inactive: Potency [1]

O=C(NCC1CN(c2ccc(N3CCOCC3=O)cc2)C(=O)O1)c1ccc(Cl)s1 (configuration not stated)
inactive: Potency [1] | Potency [2] | Potency [3] | Potency [8]

CCOC(=O)NCCOc1ccc(Oc2ccccc2)cc1
inactive: Potency [1] | Potency [2]

Cn1c(=O)cc(Oc2ccc(F)cc2F)c2cnc(NCC(C)(C)O)nc21
inactive: Potency [1]

CC(C)O.CC(C)O.CCOC(=O)/C=C(\C)O.CCOC(=O)/C=C(\C)O.[Ti]
inactive: Potency [1] | Potency [2] | Potency [3] | Potency [8]

CN(C)C(=O)NC1(c2ccccc2)CCN(CC[C@@]2(c3ccc(F)c(F)c3)CN(C(=O)c3ccccc3)CCO2)CC1
inactive: Potency [1]

CCCCCCCCO[C@@H]1O[C@H](CO)[C@@H](O)[C@H](O)[C@H]1O
inactive: Potency [1] | Potency [2] | Potency [3] | Potency [8]

CCCOC(C(=O)OC1CCN(C)CC1)(c1ccccc1)c1ccccc1
inactive: Potency [1]

CCOc1ccc(N)c([N+](=O)[O-])c1
inactive: Potency [1] | Potency [2] | Potency [3]

CCCCC(CC)CN1C(=O)C2C3C=CC(C3)C2C1=O (configuration not stated)
inactive: Potency [1]

COc1cc2nc(N(C)CCCNC(=O)C3CCCO3)nc(N)c2cc1OC (configuration not stated)
inactive: Potency [1] | Potency [2] | Potency [3] | outcome [9] | Potency [10] | outcome [4] | Potency [5] | outcome [6] | outcome [7]

Cc1cc(N)c2cc(NC(=O)Nc3ccc4nc(C)cc(N)c4c3)ccc2n1
inactive: Potency [1] | Potency [2] | Potency [3] | Potency [8]

COc1ccc(C(=O)c2ccc(OC)cc2O)c(O)c1
inactive: Potency [1] | Potency [2]

CCOC(=O)C1=C[C@]2(CC)CCCN3CCc4c(n1c1ccccc41)[C@@H]32
inactive: Potency [1] | Potency [2] | Potency [3] | outcome [9] | outcome [6]

OCCN1CCN(CCCN2c3ccccc3C=Cc3ccccc32)CC1
inactive: Potency [1] | Potency [2] | Potency [3]

CCCCCCCCCCCc1ccccc1
inactive: Potency [1] | Potency [2] | Potency [3] | Potency [8]

CCc1c(C(=O)NN2CCCCC2)nn(-c2ccc(Cl)cc2Cl)c1-c1ccc(Br)cc1
inactive: Potency [1]

CC(C)(C)Cl
inactive: Potency [1] | Potency [2] | Potency [3] | Potency [8]

CCOC(=O)C(=O)CCc1ccccc1
inactive: Potency [1] | Potency [2] | Potency [3] | Potency [8]

C/C(=C(\CCOP(=O)(O)O)SC(=O)c1ccccc1)N(C=O)Cc1cnc(C)nc1N
inactive: activity change, negative = cytotoxicity [1] 2.57% [at 8.39 µM] | activity, negative = inhibition [2] 10.1% [at 8.39 µM] | activation [3] 0.351% [at 8.36 µM] | viability change, negative = cytotoxic [8] 0.62% [at 8.39 µM]

CCO[C@H](Cc1ccc(OCCc2ccc(OS(C)(=O)=O)cc2)cc1)C(=O)O
inactive: Potency [1] | Potency [2] | Potency [3] | Potency [8]

CCN(CC)CCOC(=O)C(Cc1cccc2ccccc12)CC1CCCO1 (configuration not stated)
inactive: Potency [1] | Potency [2] | Potency [3]

O=P(O)(OCc1ccccc1)OCc1ccccc1
inactive: Potency [1] | Potency [2] | Potency [3] | Potency [8]

COC(C)(C)CCO
inactive: Potency [1] | Potency [2] | Potency [3] | Potency [8]

CN1C[C@H]2c3ccccc3Oc3ccc(Cl)cc3[C@@H]2C1
inactive: Potency [1] | Potency [2] | Potency [3] | Potency [8]

CCOC(=O)C(F)(F)F
inactive: Potency [1] | Potency [2] | Potency [3] | Potency [8]

Nc1ccc([N+](=O)[O-])c(C(F)(F)F)c1
inactive: Potency [1] | Potency [2] | Potency [3] | Potency [8]

CCOc1ccc(N=Nc2ccc(/C=C/c3ccc(N=Nc4ccc(OCC)cc4)cc3S(=O)(=O)O)c(S(=O)(=O)O)c2)cc1
active: Potency [8] 24 µM
inactive: Potency [1] | Potency [2] | Potency [3]

O=C(O)C1(C(=O)Nc2ccc(Cl)cc2Cl)CC1
inactive: Potency [1] | Potency [2] | Potency [8]
active: Potency [3] 6.11 µM

O=CC1CC=CCC1 (configuration not stated)
inactive: Potency [1] | Potency [2] | Potency [3] | Potency [8]

Reference: PubChem BioAssay (Tox21)
